The list is not random: actives were taken first. Their share in the collection is about 28%.
CYP2C19 act: cytochrome P450 2C19 (human) activation. recombinant CYP2C19, luciferin-H EGE luminescence; hits give high values; 0 = fully inhibited enzyme, 1 = untreated enzyme. P33261. activation factor at 5 µM. AID 1025. 96,000 tested, under 10 active;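 active = activation factor of at least 2 at 5 µM in the primary screen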
Target sequence (P33261 whole entry, looked up): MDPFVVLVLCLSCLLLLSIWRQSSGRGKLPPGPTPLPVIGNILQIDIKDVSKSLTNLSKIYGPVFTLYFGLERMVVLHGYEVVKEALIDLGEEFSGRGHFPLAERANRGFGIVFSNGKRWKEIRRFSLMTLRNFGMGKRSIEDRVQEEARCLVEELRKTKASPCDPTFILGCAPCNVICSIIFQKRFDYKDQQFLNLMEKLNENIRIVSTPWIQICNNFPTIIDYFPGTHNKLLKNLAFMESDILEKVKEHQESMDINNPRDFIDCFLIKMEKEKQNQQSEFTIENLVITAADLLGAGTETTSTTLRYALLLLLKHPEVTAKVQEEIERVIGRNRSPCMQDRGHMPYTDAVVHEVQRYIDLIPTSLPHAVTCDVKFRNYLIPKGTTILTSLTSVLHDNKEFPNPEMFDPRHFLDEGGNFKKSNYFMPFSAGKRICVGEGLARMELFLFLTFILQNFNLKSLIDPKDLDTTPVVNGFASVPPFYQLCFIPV
D1 allo mod: allosterically modulates the human D1 dopamine receptor; HEK293 D1, CRE-luciferase, dopamine EC30 potentiation; actives deviate in either direction; B-score at 10 µM; actives 5.9% (n = 58,000); AID 641;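 active = luminescence count or its row- and column-corrected plate score outside the 99.7% band of the plate's sample wells, on either side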
CYP2C9 activ: CYP2C9 (human) activation | P11712 | recombinant CYP2C9, luciferin-H conversion, luminescence; hits give high values; factor 1 = untreated enzyme, 0 = blocked | activation factor at 5 µM | actives 1.4% (n = 96,000);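 active = activation factor of 2 or more for CYP2C9 at a 5 µM dose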
CYP2C9 inhib: human CYP2C9 inhibition; inhibition, % at 5 µM; actives 20% (n = 96,000); AID 777; CYP2C9 Supersomes, luciferin-H conversion, luminescence;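 active = blocking of liver enzyme CYP2C9 beyond about 50% at 5 µM, limit read from the data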
DAT uptake mod: changed human dopamine transporter uptake under cocaine IC80; actives 1.3% (n = 110,000); AID 449768; B-score at 10 µM; LLC-PK1 hDAT cells, [14C]-dopamine uptake with cocaine IC80; actives deviate in either direction;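 active = Z score or B-score, a plate-position-corrected score, falls beyond the plate's 99.7% confidence bounds, in either direction; inactive = both scores lie inside the 99.7% bounds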
CYP2C19 inhib: human CYP2C19 inhibition | inhibition, % at 5 µM | actives 21% (n = 96,000) | P33261 | CYP2C19 Supersomes, luciferin-H EGE luminescence, 30 min;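 active = CYP2C19 inhibition above a set limit at 5 µM in the primary screen, cut at about 50% in these data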
A number is an active result.

COc1ccccc1NC(=O)C(C)NS(=O)(=O)c1ccccc1 (stereo not given) was read as CYP2C19 act inactive, D1 allo mod inactive, CYP2C9 activ 2.7, CYP2C9 inhib inactive, DAT uptake mod inactive and CYP2C19 inhib 50.6.
`NC(=O)CNC(=O)[C@@H]1CC2(CC(c3cccc(Br)c3)=NO2)CN1C(=O)c1ccc(Br)cc1` (stereo not given in full) gave CYP2C19 act inactive, CYP2C9 activ inactive, CYP2C9 inhib inactive, DAT uptake mod 2.23 and CYP2C19 inhib inactive.
CCOC(=O)N1CCN(Cc2cc(=O)oc3cc4c(cc23)CCC4)CC1 was read as CYP2C19 act inactive, CYP2C9 activ inactive, CYP2C9 inhib inactive, DAT uptake mod inactive and CYP2C19 inhib inactive.
Screening CC(C)CN(CC(C)C)c1nc(N)c(C#N)c(CC#N)c1C#N returned CYP2C19 act inactive, D1 allo mod inactive, CYP2C9 activ inactive, CYP2C9 inhib 85.6, DAT uptake mod inactive and CYP2C19 inhib 69.1.
O=C1/C(=C/c2ccc(N3CCOCC3)o2)SC(=Nc2ccccc2)N1CCc1c[nH]c2ccccc12 was read as CYP2C19 act inactive, CYP2C9 activ inactive, CYP2C9 inhib 63, DAT uptake mod inactive and CYP2C19 inhib inactive.
Screening CCNc1nc(NCC)nc(C(=O)NN)n1 returned DAT uptake mod inactive.
O=S1(=O)Nc2c(ccc3cccnc23)-c2ccccc21 was read as CYP2C19 act inactive, D1 allo mod -3.6, CYP2C9 activ inactive, CYP2C9 inhib 64.7, DAT uptake mod inactive and CYP2C19 inhib inactive.
For COc1ccc(C2CC(=O)C=C(NCCC(C)C)C2)cc1 (stereo not given) the results were DAT uptake mod inactive.
`Cc1nc(C)c(-c2csc(Nc3cccnc3)n2)s1` gave CYP2C19 act inactive, D1 allo mod inactive, CYP2C9 activ inactive, CYP2C9 inhib inactive, DAT uptake mod inactive and CYP2C19 inhib inactive.
`COc1cc(-c2c(C#N)c(N)nc(SCc3ccncc3)c2C#N)cc(OC)c1OC` gave CYP2C19 act inactive, D1 allo mod inactive, CYP2C9 activ inactive, CYP2C9 inhib 100.4, DAT uptake mod inactive and CYP2C19 inhib 100.0.
For CCOC(=O)C1CCN(C(=O)CCNC(=O)c2cc(OC)c(OC)c(OC)c2)CC1 the results were CYP2C19 act inactive, D1 allo mod inactive, CYP2C9 activ inactive, CYP2C9 inhib inactive, DAT uptake mod inactive and CYP2C19 inhib inactive.
For COC(=O)[C@H](C)NC(=O)Nc1ccc(C)c(C)c1 the results were CYP2C19 act inactive, D1 allo mod inactive, CYP2C9 activ inactive, CYP2C9 inhib inactive, DAT uptake mod inactive and CYP2C19 inhib inactive.
`COC(=O)c1ccc(N2C(=O)CC(N3CCN(c4ccccc4)CC3)C2=O)cc1` (stereo not given) gave DAT uptake mod inactive.
`COCCNC(=O)c1ccc2c(c1)nc(C)n2-c1cc(OC)c(OC)c(OC)c1` gave CYP2C19 act inactive, D1 allo mod inactive, CYP2C9 activ inactive, CYP2C9 inhib inactive, DAT uptake mod inactive and CYP2C19 inhib inactive.
`CCOc1cc(NC(=O)C2CC2)c(OCC)cc1NC(=O)c1cccnc1` gave CYP2C19 act inactive, D1 allo mod inactive, CYP2C9 activ inactive, CYP2C9 inhib inactive and CYP2C19 inhib 97.4.
Screening O=[N+]([O-])c1cccnc1N1CCC(c2cc(-c3ccc(Cl)cc3)n[nH]2)CC1 returned CYP2C19 act inactive, CYP2C9 activ inactive, CYP2C9 inhib inactive, DAT uptake mod inactive and CYP2C19 inhib inactive.
Screening COc1ccccc1NC(=O)CSC1CC(=O)N(c2ccc3c(c2)OCO3)C1=O (stereo not given) returned CYP2C19 act inactive, D1 allo mod inactive, CYP2C9 activ inactive, CYP2C9 inhib inactive, DAT uptake mod inactive and CYP2C19 inhib inactive.
`COC(=O)c1ccc(Cn2nc(C(F)(F)F)cc2C)cc1` gave CYP2C19 act inactive, CYP2C9 activ inactive, CYP2C9 inhib inactive, DAT uptake mod inactive and CYP2C19 inhib 69.0.
For C=CCn1cc(C(=O)NCCCOCC)c(=O)c2cc(S(=O)(=O)N(CC)CC)ccc21 the results were CYP2C19 act inactive, D1 allo mod inactive, CYP2C9 activ inactive, CYP2C9 inhib 56, DAT uptake mod inactive and CYP2C19 inhib inactive.
CCOC(=O)c1cc(NC(=O)c2c(C)noc2C)cc(C(=O)OCC)c1 was read as CYP2C19 act inactive, D1 allo mod inactive, CYP2C9 activ inactive, CYP2C9 inhib 75, DAT uptake mod inactive and CYP2C19 inhib inactive.
For CC(=O)Nc1ccc(Oc2ncccn2)c(Cl)c1 the results were CYP2C19 act inactive, CYP2C9 activ inactive, CYP2C9 inhib inactive, DAT uptake mod inactive and CYP2C19 inhib inactive.
Screening O=C(CCCN1C(=O)c2ccccc2C1=O)Oc1ccc(F)cc1 returned CYP2C19 act inactive, D1 allo mod inactive, CYP2C9 activ inactive, CYP2C9 inhib inactive, DAT uptake mod inactive and CYP2C19 inhib 65.0.
Screening COc1ccc(C(C)=O)cc1COC(=O)c1c(C)noc1C returned CYP2C19 act inactive, D1 allo mod inactive, CYP2C9 activ inactive, CYP2C9 inhib 52.4, DAT uptake mod inactive and CYP2C19 inhib 60.9.
Cc1cc(NC(=O)C2C3C(=O)N(Cc4ccc(Cl)cc4)C(C(=O)NC(C)(C)C)C34C=CC2(C)O4)no1 (stereo not given) was read as CYP2C19 act inactive, CYP2C9 activ inactive, CYP2C9 inhib inactive and CYP2C19 inhib inactive.
Screening O=C(CSc1ncn[nH]1)N(C1CCCCC1)C1CCCCC1 returned CYP2C19 act inactive, CYP2C9 activ inactive, CYP2C9 inhib inactive, DAT uptake mod inactive and CYP2C19 inhib inactive.
Screening COc1ccc([C@@H]2C[C@H](c3ccccc3)Oc3cc(C)cc(C)c32)cc1 returned DAT uptake mod inactive.
For COc1ccc(C2=NOC(C(=O)NCc3ccco3)C2)cc1 (stereo not given) the results were CYP2C19 act inactive, CYP2C9 activ inactive, CYP2C9 inhib inactive, DAT uptake mod inactive and CYP2C19 inhib inactive.
`CCc1c(C(=O)O)[nH]c2ccc(Br)cc12` gave CYP2C19 act inactive, CYP2C9 activ inactive, CYP2C9 inhib inactive, DAT uptake mod inactive and CYP2C19 inhib inactive.
For CC(C)CCNC(=O)c1onc(CSc2ccccn2)c1C(=O)NCCC(C)C the results were DAT uptake mod inactive.
For CCNC(=O)n1nccc1C(C)Oc1ccc(Cl)cc1 (stereo not given) the results were CYP2C19 act inactive, CYP2C9 activ inactive, CYP2C9 inhib 71.3, DAT uptake mod inactive and CYP2C19 inhib 87.6.
For O=C(c1ccccc1)c1ccncc1 the results were CYP2C19 act inactive, D1 allo mod inactive, CYP2C9 activ inactive, CYP2C9 inhib inactive, DAT uptake mod inactive and CYP2C19 inhib inactive.
`O=C(C(Cc1ccccc1)n1cccc1)N1CCN(c2ncccn2)CC1` (stereo not given) gave CYP2C19 act inactive, D1 allo mod inactive, CYP2C9 activ inactive, CYP2C9 inhib 69, DAT uptake mod inactive and CYP2C19 inhib inactive.
For COc1ccc(N2CCN(CCCNC(=O)Nc3ccccc3)CC2)cc1 the results were CYP2C19 act inactive, CYP2C9 activ inactive, CYP2C9 inhib inactive, DAT uptake mod inactive and CYP2C19 inhib inactive.
`Cc1cccc(OCC(=O)NNC(=O)Nc2cccc(Cl)c2)c1C` gave CYP2C19 act inactive, CYP2C9 activ inactive, CYP2C9 inhib inactive, DAT uptake mod inactive and CYP2C19 inhib inactive.
`O=C(c1cccnc1Nc1ccc2c(c1)CCC2)N1CCOCC1` gave CYP2C19 act inactive, D1 allo mod inactive, CYP2C9 activ inactive, CYP2C9 inhib inactive, DAT uptake mod inactive and CYP2C19 inhib 70.5.
CC(C)(C)c1ccc(C(=O)NNc2cc(N3CCCCC3)nc(N3CCCCC3)n2)cc1 was read as CYP2C19 act inactive, CYP2C9 activ inactive, CYP2C9 inhib 60.7, DAT uptake mod inactive and CYP2C19 inhib inactive.

Screening data as filed in PubChem.
